# hNpr1 antagonist: blocks ANP-stimulated signaling of human Npr1 receptor; P16066; HEK293 hNpr1 GloSensor cGMP, ANP-stimulated luminescence; Potency, µM (titrated, usually from 46.3 µM), for the others: top-dose activity change, negative = inhibition, usual class: inhibitors; actives 1.6% (n = 76,000); AID 1347048; calls by dose curve; also: % is scaled to controls: 0 for no effect and ±100 for the full control effect; nearly all actives have a fitted effect of over 60% in size
#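 Compound pre-incubated 30 min at room temperature on GloSensor-loaded HEK293 cells stably carrying hNpr1 and the pGS-40F cGMP biosensor. Stimulation uses hNppA at 0.1 nM final; luminescence is taken at baseline and 20 min post-agonist.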
# HEK293 tox: HEK 293 cell cytotoxicity; HEK 293 viability, ATP luminescence (CellTiter-Glo), 48-72 h; Potency, µM (titrated, usually from 115 µM), inactives show at the top dose activity change, negative = cytotoxicity, hits mostly inhibitors; AID 1345083; actives 6.6% (n = 94,000); also: % is scaled to controls: 0 for no effect and ±100 for the full control effect; nearly all actives have a fitted effect of over 60% in size
#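 HEK 293 cells at 250 cells/well were exposed to compounds by pintool transfer for 48 or 72 hr at 37 degree Celsius, 5% CO2. Viability was read as ATP-coupled luminescence with CellTiter-Glo after 10 min at room temperature.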
# FLuc inh-1: blocks purified firefly luciferase enzyme activity | Potency, µM (series often up to 115 µM), hits mostly inhibitors | AID 1347043 | P08659 | purified P. pyralis luciferase, luminescence, biochemical | actives 2.5% (n = 76,000); also: % is scaled to controls: 0 for no effect and ±100 for the full control effect; nearly all actives have a fitted effect of over 65% in size
# Target sequence (P08659 whole entry, looked up): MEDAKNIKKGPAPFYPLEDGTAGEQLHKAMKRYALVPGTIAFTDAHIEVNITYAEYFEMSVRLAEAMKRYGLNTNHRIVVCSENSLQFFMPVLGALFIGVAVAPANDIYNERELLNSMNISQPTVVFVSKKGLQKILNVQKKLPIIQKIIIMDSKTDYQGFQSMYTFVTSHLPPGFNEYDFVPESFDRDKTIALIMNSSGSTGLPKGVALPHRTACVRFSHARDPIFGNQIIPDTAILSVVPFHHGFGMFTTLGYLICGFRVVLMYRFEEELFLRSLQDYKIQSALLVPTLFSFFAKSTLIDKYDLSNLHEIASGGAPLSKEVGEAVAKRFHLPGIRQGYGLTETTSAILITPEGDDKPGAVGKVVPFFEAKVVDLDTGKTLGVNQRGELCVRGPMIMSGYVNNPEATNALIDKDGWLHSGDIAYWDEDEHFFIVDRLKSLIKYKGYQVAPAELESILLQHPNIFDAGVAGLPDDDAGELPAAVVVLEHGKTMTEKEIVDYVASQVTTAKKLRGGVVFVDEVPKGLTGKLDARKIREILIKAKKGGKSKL
#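 FLuc 10nM, D-luciferin 10uM, ATP 10uM, Mg acetate 10mM, Tris acetate pH 7.5, Tween/BSA; cpd qHTS; enzyme added last; CCD luminescence.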
# NIH3T3 tox: NIH 3T3 cell cytotoxicity | NIH 3T3 viability, CellTiter-Glo ATP luminescence, 48-72 h | Potency, µM (doses to about 96.7 µM), without a hit: at the top dose activity change, negative = cytotoxicity, actives largely listed as inhibitors | actives 4.3% (n = 94,000); also: % is scaled to controls: 0 for no effect and ±100 for the full control effect; nearly all actives have a fitted effect of over 55% in size
#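 ATP-dependent luminescence (CellTiter-Glo) served as the viability signal for NIH 3T3 cells treated with compound for 48 or 72 hr at 37 °C.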
# GPT2 inh: inhibitors of human GPT2 alanine aminotransferase. Q8TD30. Recombinant GPT2, coupled pyruvate oxidase/HRP Amplex Red fluorescence. Potency, µM (titrated, usually from 57.7 µM), without a hit: at the top dose activity change, negative = inhibition, most hits filed as inhibitors. actives 0.25% (n = 100,000); also: % is scaled to controls: 0 for no effect and ±100 for the full control effect; nearly all actives have a fitted effect of over 60% in size
#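 Fluorescence of coupled pyruvate oxidase/HRP/Amplex Red system (50uM Amplex, 30 min, dark) reports pyruvate formed by GPT2. Enzyme reaction: 10ng/uL GPT2, 2mM L-alanine, 250uM a-KG, 30 min room temperature, pH 7.5; 50uM AOA control.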
# FLuc SDR no ATP: firefly luciferase binding stabilization, ATP absent. shares compounds with FLuc inh-1. Purified FLuc-C-HiBiT, Nano-Glo HiBiT luminescence, no ATP. Potency, µM (top dose mostly 32.7 µM), inactives show top-dose activation (signal gain), most hits filed as activators. actives 7.8% (n = 1,300). AID 1963318; also: nearly all actives have a fitted effect of over 55% in size
# FLuc SDR ATP: stabilizes firefly luciferase with ATP present; purified FLuc-C-HiBiT + ATP, HiBiT complementation luminescence; Potency, µM (top dose mostly 32.7 µM), inactives show at the highest dose activation (gain of signal), most hits filed as activators; actives 8.7% (n = 1,300); shares compounds with FLuc inh-1;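 also: signal reports ligand binding via conformational change of the enzyme rather than luciferase catalysis; % of control where 0% means no effect; nearly all actives have a fitted effect of over 55% in size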
# FLuc inh-2: inhibitors of firefly luciferase enzymatic activity. shares compounds with FLuc inh-1. purified FLuc-C-HiBiT enzyme, luciferin luminescence. Potency, µM (top dose mostly 32.7 µM), for inactives: at the highest dose activity change, negative = inhibition, hits mostly inhibitors. actives 42% (n = 1,300). AID 1963320; also: % is scaled to controls: 0 for no effect and ±100 for the full control effect; nearly all actives have a fitted effect of over 70% in size
# * = called active by the depositor; i = inactive; ? = inconclusive; . = not tested or not shown; [ ] = remark or other dose. Shown are actives, neighbours in structure and some others; about 10% of the full set was active somewhere. Unless noted, calls follow the shape of the dose curve; as a rule, active = well fitted curve in the direction sought with a large enough effect; inconclusive = small, poorly fitted or top-dose-only effect, or another doubt; inactive = no such curve, though single readings can be large; an effect the other way counts as inactive or inconclusive. Potency is read from the fitted curve at half-maximal effect.
SMILES,hNpr1 antagonist,HEK293 tox,FLuc inh-1,NIH3T3 tox,GPT2 inh,FLuc SDR no ATP,FLuc SDR ATP,FLuc inh-2
COc1ccc(CN2CC[C@@H]3[C@H]2C(=O)NC[C@H](CCC(=O)NCc2ccc(F)cc2)N3C)cc1,1%,-12%,i,-2%,-22%,.,.,.
O=C(COc1ccccc1F)Nc1ccc(-c2nc3ccccc3s2)cc1,.,.,.,.,.,10%,7%,-5%
Cc1ccc(C2Cn3cnc(C(=O)N4CCC(C(=O)NCc5ccco5)CC4)c3CO2)cc1 (centres undefined),-3%,3%,14µM*,i,i,13%,?,?
Cc1cc(C)cc(-c2ccc(CN3CCCC(NC(=O)Nc4ccccc4)C3)cc2)c1 (centres undefined),.,?,.,10µM*,i,.,.,.
Cc1cn2nc(C(=O)Nc3ccc(C(=O)NCCc4cccs4)cc3)cc2c(=O)[nH]1,-6%,16%,4.5µM*,5%,i,?,?,8.8µM*
O=C(O)c1ccc(-c2nnc3ccc(NC(=O)C4CCC4)cn23)cc1,2%,19%,10µM*,-21%,i,?,?,?
CNC(=O)c1cccc(-c2cnc(Nc3ccccc3)c3c2CCO3)c1,-6%[70.6 µM],89µM*,8.9µM*,35µM*,5%[88.5 µM],19%[49.3 µM],13%[49.3 µM],?
CC1CCCN1c1ncnc2c1CN(c1ccc(Cl)cc1)C(=O)CN2C (centres undefined),-17%,-12%,i,-17%,i,.,.,.
Clc1ccc(-c2nc(-c3ccccn3)no2)cc1Cl,.,.,.,.,.,?,?,5.6µM*
CN(C)c1cccc(C(=O)NC2CCN(c3cc(-c4ccc(Cl)cc4)[nH]n3)CC2)c1,?,?,7.1µM*,32µM*,-13%,12%,9.9µM*,6.2µM*
O=C(Nc1ncc(-c2ccccc2)c2c1OCC2)c1ccccc1,-23%[70.6 µM],?,5.6µM*,?,4%[88.5 µM],16%[49.3 µM],20%[49.3 µM],?
COc1ccccc1Nc1ccnc(N2CCC(NC(=O)C3CCCC3)CC2)n1,.,-27%,.,?,i,.,.,.
Cc1c(NC(=O)c2ccc(I)o2)cccc1-c1nc2ccccc2s1,.,.,.,.,.,27%,13%,7µM*
CC1(C(=O)NCc2cnccn2)CCc2cnc(Nc3ccccc3)nc21 (centres undefined),4%[70.6 µM],?,i,?,-15%[88.5 µM],.,.,.
c1ccc(Nc2cc3c(cn2)CN(Cc2ccccn2)CCN3)cc1,-10%[70.6 µM],?,i,?,-1%[88.5 µM],.,.,.
COc1ccc(NC(=O)Cc2c[nH]c3ncc(-c4ccccc4)cc23)cc1,-26%[70.6 µM],-16%[172 µM],i,?,4%[88.5 µM],.,.,.
O=C(NCCc1ccccc1)c1ccc2oc(-c3ccncc3)nc2c1,.,-11%,.,-32%,-4%,.,.,.
O=C(CC1CCCC1)N1CCC(OC2CCN(Cc3ccccc3)CC2)CC1,5%,?,i,?,5%,.,.,.
O=S(=O)(c1cccc(F)c1)N1CCC(OC2CCN(Cc3ccccc3)CC2)CC1,0%,-5%,i,-26%,i,.,.,.
